# From PubChem BioAssay
# NS1 inh: qHTS Assay for Inhibitors of Influenza NS1 Protein Function | Potency, µM (doses to about 46.1 µM) | 270,000 tested, 0.4% active | AID 2326, 2010; calls by dose curve; note: actives are rising curves; nearly all actives have a fitted effect of over 50% in size
#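 In this qHTS, NS1 from influenza A is expressed in budding yeast, where it slows growth. Cells are switched from glucose to 2% galactose medium (pH 6.0, -URA), treated with compound, and growth recovery is read at OD600.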
# Pf growth 96h: Primary qHTS for delayed death inhibitors of the malarial parasite plastid, 96 hour incubation; P. falciparum luciferase reporter growth, 96 h; Potency, µM (top dose mostly 28.7 µM), usual class: inhibitors; 320,000 tested, 6.9% active; AID 504834, 2011
#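 Two-generation exposure (96 h) targets delayed-death phenotype. Reporter parasites carrying integrated firefly luciferase, in red cells at 2% hematocrit and 0.05% parasitemia final, kept at 37 C, 5% CO2; luminescence loss indicates inhibition.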
# AMA1 RON2 block: qHTS for Inhibitors of AMA1-RON; Towards Development of Antimalarial Drug Lead: Primary Screen; Plasmodium falciparum AMA1 (3D7) - RON2 peptide interaction; Potency, µM (series often up to 58.2 µM), usual class: inhibitors; 360,000 tested, 0.2% active; AlphaScreen AMA1-biotinylated RON2 peptide binding; note: nearly all actives have a fitted effect of over 45% in size
#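 AMA1 (3D7) with his tag at 25 nM final met compounds first, then biotinylated RON2 peptide at 25 nM; detection used donor plus acceptor beads, 10 µg/mL apiece, read by AlphaScreen after 30 min at room temperature.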
# Pf growth 48h: Primary qHTS for delayed death inhibitors of the malarial parasite plastid, 48 hour incubation; P. falciparum luciferase growth in erythrocytes, 48 h; Potency, µM (top dose mostly 28.7 µM), actives largely listed as inhibitors; 310,000 tested, 5.9% active
#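 A one-generation exposure of luciferase-tagged malaria parasites in RPMI 1640/Albumax erythrocyte culture, 37 C and 5% CO2. Inhibition is inferred from decreased luminescence after adding detection reagent.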
# HCV inh: qHTS Assay for Inhibitors of Hepatitis C Virus (HCV). 340,000 tested, 3.4% active. Potency, µM (titrated, usually from 41.8 µM), usual class: inhibitors. Huh7.5.1 HCVcc-Cre infection, luciferase reporter, 44 h. AID 651820, 2012
#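 Whole-lifecycle infectious HCVcc-Cre system; cells 1,000/well, compound then virus (~0.5 moi) added 4 h after plating, 44 h culture. Luciferase read 15 sec following 15 min substrate incubation, room temp.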
# SARS PLP yeast: qHTS of Yeast-based Assay for SARS-CoV PLP | S. cerevisiae expressing SARS-CoV PLpro, growth rescue | 330,000 tested, 0.19% active | Potency, µM (series often up to 32.9 µM), usual class: activators; calls by dose curve; note: nearly all actives have a fitted effect of over 55% in size
# A number is an active result; n = inactive; u = inconclusive; x = not tested or not shown; [ ] = another dose, or the depositor's remark. This is a sample that favours compounds with a hit; in the whole collection about 12% have one here. Unless noted, calls come from the whole dose curve; as a rule, active = well fitted curve in the direction sought with a large enough effect; inconclusive = small, poorly fitted or top-dose-only effect, or another doubt; inactive = no such curve, though single readings can be large; an effect the other way counts as inactive or inconclusive.
SMILES,NS1 inh,Pf growth 96h,AMA1 RON2 block,Pf growth 48h,HCV inh,SARS PLP yeast
C=CCNC(=O)c1ccc2c(=O)n(Cc3ccccc3OC)c(=S)[nH]c2c1,n,n,n,3.29µM,u,n
CN(Cc1cnn(C)c1)S(=O)(=O)c1cccc([N+](=O)[O-])c1,n,u,n,n,n,n
Cc1cc(NC(=O)c2cc(-c3cccc(OCC(C)C)c3)nc3ccccc23)no1,n,2.3µM,n,u,13µM,n
CC(C)c1nc2oc3c(N4CCNCC4)ncnc3c2c2c1CCC2,3.2µM,x,n,x,u,x
Oc1ccc(-c2nc3ncccn3c2Nc2ccc3c(c2)OCO3)cc1,n,n,n,u,n,n
CSCCC(NC(=O)c1ccccc1Br)C(=O)NCC(c1ccco1)N1CCCCC1 (stereo unspecified),x,9.3µM,n,u,n,n
CN(CCc1ccccc1)C(=O)c1cccc(NC(=O)Cc2cccc(NC(=O)C3CCN(C(=O)c4ccccc4)CC3)c2)c1,x,x,n,x,n[8.37 µM],x
CC[C@@]1(C(=O)OC)N[C@H](CN(C)C(=O)NC(C)C)[C@@H]2C(=O)N(C)C(=O)[C@@H]21,x,x,n,x,n,n
Cc1cc(CN(C)Cc2cn(C)nc2-c2ccc(Oc3ccccc3)cc2)on1,n,u,n,u,u,n
CC(C)(C)c1ccc(-c2nnc(SCC(=O)NC3CC3)o2)cc1,x,1.31µM,n,2.08µM,n,n
Cc1c(N)cc(S(=O)(=O)O)cc1NC(=O)c1cccc([N+](=O)[O-])c1,x,x,n,x,n,x
O=C(NC1C2CCCC1CN(C1CC1)C2)c1ccc(Cl)cc1 (stereo unspecified),n,u,n,u,u,n
COc1ccc2nc(C)cc(SCC(=O)N/N=C/c3cccc4ccccc34)c2c1,n,u,n,u,10µM,n
COC(C[C@@H](O)CC(=O)COCc1ccccc1)OC,n,n,n,n,2.82µM,n
O=C(CCCN1C(=O)c2cccc3cccc(c23)C1=O)NCc1cccs1,x,n,n,n,n,n
Nc1ccc(-c2nc3ccc(-c4nc5ccccc5o4)cc3[nH]2)cc1,n,n,n,9.3µM,u,n
COc1ccccc1CNC(=O)C1CCC(CNc2c(N3CCC(C)CC3)c(=O)c2=O)CC1 (stereo unspecified),n,n,n,n,n,n
CC(=O)C1=C(c2ccccc2)NC(=O)NC1c1cccs1 (stereo unspecified),n,u,n,n,n,n
O=C(c1ccc(F)cc1)N1CCN=C1c1ccccc1,n,u,n,n,n,n
COc1ccc(N(C)C(=O)c2cc3c(s2)-c2ccccc2S(=O)(=O)C3)cc1,n,u,n,2.9µM,u,n
Cc1cc2oc(=O)cc(CN3CCCCC3C)c2cc1Cl (stereo unspecified),n,n,n,u,u,n
CCOC(=O)C1CCN(C(=O)COC(=O)CNC(=O)c2ccc(OC)cc2)CC1,x,n,n,u,n,n
CC1(C)C2CCC(CN)C1C2 (stereo unspecified),x,x,n,x,x,x
C#CCOCCOCCOCCNc1nc(N2CCN(C(=O)CCCCCCCCCCNC(=O)[C@H](CCCCN)n3cc(C)nn3)CC2)nc(N2CCN(C(=O)CCCCCCCCCCNC(=O)[C@@H]([C@H](C)CC)n3cc(CCCCCN)nn3)CC2)n1,x,4.1µM,x,3.3µM,22µM,n
COc1ccc(S(=O)(=O)N2c3ccccc3OCC2C(C)(C)C)cc1 (stereo unspecified),x,15µM,n,12µM,n,n
SMILES,NS1 inh,Pf growth 96h,AMA1 RON2 block,Pf growth 48h,HCV inh,SARS PLP yeast
CCN(CC)c1ccc(-c2nn3c(-c4n[nH]c5c4CCC5)nnc3s2)cc1,n,n,n,u,7.9µM,n
Cc1nc2sc(C(c3ccco3)N3CCN(C(c4ccccc4)c4ccccc4)CC3)c(O)n2n1 (stereo unspecified),n,u,n,1.7µM,u,n
N#CCC(=O)Nc1ccc(C(=O)OCC(=O)N(C2CCCCC2)C2CCCCC2)cc1,u,u,n,11.7µM,n,n
CCc1ccc(-c2cc(C)no2)cc1S(=O)(=O)N1CCN(c2ccccc2F)CC1,n,n,n,u,u,n
CCCC(=O)NCC(c1cccs1)S(=O)(=O)c1ccc(Cl)cc1 (stereo unspecified),n,2.62µM,n,n,n,n
CC(C)c1onc(C(=O)N2CCCCCC2)c1[N+](=O)[O-],x,u,n,u,n,n
CC(C)(C)NC(=O)C(c1ccc(F)cc1)N(Cc1ccco1)C(=O)Cn1nnc(-c2cccs2)n1 (stereo unspecified),n,u,n,5.86µM,u,n
COc1ccc(S(=O)(=O)N2CCOCC2)cc1NC(=O)CCCOc1ccc(C(C)=O)cc1,x,x,n,x,x,x
O=C(C1CC1)N1N=C(c2ccc(F)cc2)CC1(O)C(F)(F)F (stereo unspecified),n,11.7µM,n,n,n,n
CCC(CO)Oc1cc(NC(=O)c2ccccc2Cl)c2ncn(C(C)C)c2c1 (stereo unspecified),x,x,n,x,u,n
O=C(NCC1CCCO1)C(c1cccs1)N(Cc1cccs1)C(=O)Cn1nnc(-c2cccs2)n1 (stereo unspecified),n,n,n,u,n,n
S=c1[nH]nc(-c2cc(-c3ccccc3)n[nH]2)n1/N=C/C(Br)=C/c1ccccc1,n,9.28µM,n,5.22µM,u,n
CCn1cc([N+](=O)[O-])c(C(=O)N2N=C(c3ccccc3)CC2c2ccc([N+](=O)[O-])cc2)n1 (stereo unspecified),u,u,n,13µM,n,n
CCOc1ccc(NC(=O)c2cccc3ccccc23)cc1,n,u,n,n,u,n
CC(C)c1ccc2oc(=O)cc(CN3CCN(c4ccccc4)CC3)c2c1,n,u,n,13µM,n,n
O=S1(=O)NC(=NCC(c2ccco2)N2CCCCC2)c2ccccc21 (stereo unspecified),n,13.1µM,n,u,n,n
CCCCCCCC/C=C\CCCCCCCC(=O)NCCO,n,2.62µM,n,2.94µM,n,x
CCOc1ccc(S(=O)(=O)N2CCCCC2)cc1NS(=O)(=O)c1cccs1,x,u,n,u,n,n
Cc1c(C(=O)c2ccc(Cl)cc2Cl)cnc2cc3c(cc12)OCO3,n,13µM,n,8.3µM,10µM,n
